The values that follow come from PubChem BioAssay (NCI).

Molecules are shown by their SMILES. Compounds without any hit were thinned out: in the full panel of roughly 83,000, 20% have a hit.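 Interpretation: 100, growth as untreated; towards 0, rising growth inhibition; 0, no net growth; 0 to -100, cell death. Compounds scoring below 10 were considered active.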 A number with no mark means an inactive call. The source made the active and inactive calls.

The subject of the test is SNB-19 CNS. Put plainly: NCI-60 one-dose screen, 48 h (100 = growth as untreated, 0 = no growth, -100 = all killed). To be noted: 10 µM unless noted. The procedure: Growth inhibition of the SNB-19 human tumor cell line is measured as a screen for anti-cancer activity. Cells are grown in 96 well plates and exposed to the test compound for 48 hours. Compounds are tested at a single concentration, which is 10^-5 M for most compounds. The reported endpoint is percent growth (GI% or GIPRCNT), where numbers from 0 - 100% represent growth inhibition, and numbers from -100% - 0 represent cell death. For example, a value of 40 represents 60% growth inhibition. A value of 0 means no net growth occurred over the course of the experiment. A value of -40 indicates 40% of cells at the beginning of the experiment died by the end of the experiment. A value of -100 means all cells are dead at the end of the experiment.
NCI-60 Human Tumor Cell Lines Screen was performed using the standard one-dose NCI protocol, which is described in more detail at https://dtp.cancer.gov/discovery_development/nci-60/default.htm.
Compounds with GIPRCNT values below 10 were considered active. Activity score was based on GIPRCNT using the following formula: […]
Score is 0 for GIPRCNT values of 100 or above, 50 for GIPRCNT values of 0, and 100 for GIPRCNT values of -100.
For the compound `CCN(CCO)CCCOc1ccc2c(Nc3cc(CC(=O)Nc4cccc(F)c4)[nH]n3)ncnc2c1`, the growth is 39.1%.

On to `CCOc1ccc(N=C(C)Nc2ccc(OCC)cc2)cc1`, for which the growth is 99.2%. The same measure for `Nc1c2c(c(O)c3c1=C(CO)C=N3)=NCCS2`: -93.7% (active); for `CCN1CCN(c2cc(C)nc(N(CCCNc3ccnc4cc(Cl)ccc34)Cc3ccc4c(c3)OCO4)n2)CC1`: 16.3%. `COc1cc(OC)c(/C=C/S(=O)(=O)Cc2ccc(OC)c(NCC(=O)O)c2)c(OC)c1`: the growth is 29.4%.

On to `C=CCC(=O)N[C@H](/C=C/C(=O)O)Cc1ccc(-c2cc(Cl)cc(Cl)c2)cc1`, for which the growth is 97.9%. The same measure for `Cc1nc2ccc(-n3ncc(C(=O)c4cc5ccccc5[nH]4)c3N)cc2[nH]1`: 48.2%; for `Cc1cc2c(-c3nc4ccccn4c3N)c(O)c(O)cc2c(O)c1-c1c(C)cc2c(-c3nc4ccccn4c3N)c(O)c(O)cc2c1O`: 12.8%; for `Fc1ccc(NCc2cn(-c3ccccc3)nc2-c2ccc(OCc3ccccc3)cc2)cc1Cl`: 95.1%.

Consider `Cc1cc(Nc2cc(N3CCN(C)CC3)nc(/C=C/c3ccccc3)n2)n[nH]1`, for which the growth is 14%. The result for `COc1cnc2c(c1)C(=O)c1c-2n(CCCN2CCOCC2)c(=O)c2cc(Cl)ccc12` reads 28.6%. The same measure for `COCCN1CCN(Cc2ccc(-c3n[nH]c4c3C(=O)c3c(NC(=O)NN5CCOCC5)cccc3-4)cc2)CC1`: 2.99% (active). `Cc1ccccc1Nc1nc2nonc2nc1Nc1cccc(C)c1C`: the growth is 52.7%. The result for `Cc1cc(C(=O)Nc2cc(Oc3ccc4nc(NC(=O)C5CC5)cn4n3)ccc2C)n(C)n1` reads 33.5%. Take `CN1C/C=C\CCOc2cccc(c2)-c2ccnc(n2)Nc2cccc(c2)C1`: the growth was 0.69% (active). The same measure for `COc1cc(-c2nc(C(=O)Nc3ccc(C)cc3)nn2-c2ccc(F)c(F)c2)cc(OC)c1OC`: 104%; for `CCC1(/C=N/NC(N)=S)NC(=O)NC1=O` (stereo not given): 109%.

For `CN1CCN(c2nc(C3=C(c4c[nH]c5ccccc45)C(=O)NC3=O)c3ccccc3n2)CC1`, the growth is 87.5%. `Cc1cc2c(-c3nc4ccccn4c3Nc3cccc4ccccc34)c(O)c(O)cc2c(O)c1-c1c(C)cc2c(-c3nc4ccccn4c3Nc3cccc4ccccc34)c(O)c(O)cc2c1O`: the growth is 15.6%. The same measure for `COC(=O)CC[C@@H](C)[C@H]1CC[C@H]2C3CC[C@@H]4C[C@@H]5CC[C@]4(C)[C@@]3(O5)[C@H](Br)[C@@H](Br)[C@]12C` (stereo not given in full): 106%. Regarding `C[C@]12O[C@H](C[C@]1(O)CO)n1c3ccccc3c3c4c(c5c6ccccc6n2c5c31)CNC4=O`, the growth is -20.6% (active). As to `CC1CCC(n2cnc3c(Cl)ncnc32)O1` (stereo not given), the growth is 82.3%. For the compound `CC1(O)CC(c2nc(-c3ccc4ccc(-c5ccccc5)nc4c3)c3c(N)nccn23)C1` (stereo not given), the growth was 64.7%. The result for `c1cc[n+](Cc2c3ccccc3cc3c2ccc2ccccc23)cc1` reads 6.26% (active). Take `C=CC[n+]1c(/C=C/C=C2\N(C)c3ccccc3C2(C)C)sc2ccc(OC)cc21`: the growth is 28.2%. The same measure for `CCCCCCCC(=O)SCC/C=C/[C@@H]1CC(=O)NCc2nc(co2)C2=N[C@@](C)(CS2)C(=O)N[C@@H](C(C)C)C(=O)O1`: 9.15% (active); for `O=C(Nc1ccc(C2=NCCCN2)cc1)c1ccc(C(=O)Nc2ccc(C3=NCCCN3)cc2)nc1`: 96.8%. Turning to `CCn1cc(-c2ccnc3[nH]c(-c4cccc(CN(C)C)c4)cc23)c(-c2ccc(NC(=O)N(C)C)cc2)n1`, the growth was 55%. The same measure for `N#CC1(C#N)C(c2cccs2)NC(c2cccs2)C1(C#N)C#N` (stereo not given): 106%; for `CCN1CCN(Cc2ccc(-c3cc4c(N[C@H](C)c5ccccc5)ncnc4[nH]3)cc2)CC1`: 46.2%. With `C[C@@H](NC(=O)c1ncnc(N)c1Cl)c1ncc(C(=O)Nc2cc(C(F)(F)F)c(Cl)cn2)s1`, the growth was 94.7%. The same measure for `C[C@@H]1COC(Nc2ccc3ncnc(Nc4ccc(OCc5nccs5)c(Cl)c4)c3c2)=N1`: 67.8%; for `CN(c1ncccc1CNc1nc(Nc2ccc3c(c2)CC(=O)N3)ncc1C(F)(F)F)S(C)(=O)=O`: 7.98% (active); for `COc1ccc2c(CCc3ccc(Cl)cc3)c3[n+](cc2c1OC)CCc1cc2c(cc1-3)OCO2`: 28.3%. On to `Cc1csc(-c2nnc(Nc3ccc(Oc4ncccc4-c4ccnc(N)n4)cc3)c3ccccc23)c1`, for which the growth was 43.3%.

Consider `O=C1OCC2=C1C(c1cccc(F)c1)c1cc3c(cc1N2CCO)OCCO3` (stereo not given), for which the growth is 18.6%. The result for `O=C(NO)c1ccc(Cn2c(=O)n(CCc3ccccc3)c(=O)c3ccccc32)cc1` reads 45.2%. The result for `Cc1cccc(C)c1N1C(c2ccccc2)=NNC12C=CC(=O)c1c(O)cccc12` (stereo not given) reads 69.7%; that for `O=C1C=CC2(NN=C(c3ccccc3)N2c2ccc(Cl)cc2)c2cccc(O)c21` (stereo not given), 34.8%. The same measure for `COC(=O)[C@@H](NC(=O)[C@@H](OC)[C@@H]1Cc2cc3cc(OC4CC(OC5CC(O)C(O)C(C)O5)C(O)C(C)O4)c(C)c(O)c3c(O)c2C(=O)[C@H]1OC1CC(OC2CC(OC3CC(C)(O)C(O)C(C)O3)C(O)C(C)O2)C(O)C(C)O1)C(C)C` (stereo not given in full): 8.43% (active).
